Test systems include SK-MEL-2 melanoma; EKVX NSCLC; SN12C renal; TK-10 renal; ACHN renal; CAKI-1 renal; A498 renal; CCRF-CEM leukemia; MOLT-4 leukemia; RPMI-8226 leukemia; OVCAR-8 ovarian; OVCAR-5 ovarian; OVCAR-4 ovarian; SK-OV-3 ovarian; OVCAR-3 ovarian; HS 578T breast; NCI/ADR-RES ovarian; UO-31 renal; SR leukemia; IGROV1 ovarian.
Holding throughout (test): NCI-60 one-dose screen, 48 h (100 = growth as untreated, 0 = no growth, -100 = all killed)
Common to all, as to conditions: 10 µM unless noted

Data on eight compounds can be found in PubChem BioAssay (NCI).

The panel holds about 83,000 compounds, 20% with a hit somewhere; the sample as a whole holds those more often.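 Negative percent growth values reflect cell death: -40 means 40% of the cells present at the start died, and -100 means all died.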 Unmarked numbers belong to inactive results. Active and inactive are the calls of the source. How the source made its calls: active means growth percent below 10; inactive means the rest.

As for `COc1ccc(C(=O)COc2ccc(/C=C3\Oc4ccc(OC)cc4C3=O)cc2)cc1`, the growth in the experiment with SK-MEL-2 melanoma was 86.4%; with EKVX NSCLC it was 99.4%; with SN12C renal, 101%; with TK-10 renal, 119%; with ACHN renal, 105%; in the experiment with CAKI-1 renal it was 98.3%. Besides, the growth in the experiment with A498 renal is 98.9%; in the experiment on CCRF-CEM leukemia, 72.6%; in the experiment with MOLT-4 leukemia it was 83.6%; with RPMI-8226 leukemia it was 80.5%; in the experiment with OVCAR-8 ovarian, 88%; with OVCAR-5 ovarian, 117%. The growth with OVCAR-4 ovarian is 115%; in the experiment on SK-OV-3 ovarian, 102%; in the experiment on OVCAR-3 ovarian, 103%; in the experiment with HS 578T breast, 97.3%; in the experiment with NCI/ADR-RES ovarian it was 109%.

`N#CN1CCC[C@H]1C(=O)N1CCc2c(-c3[nH]nc4ncccc34)cccc21`: the growth with SK-MEL-2 melanoma was 3.74% (active); in the experiment on EKVX NSCLC it was 14.6%; in the experiment on UO-31 renal it was 2.24% (active); in the experiment with TK-10 renal, -15.6% (active); in the experiment with ACHN renal it was 6.01% (active); in the experiment with CAKI-1 renal, -32.8% (active). Besides, the growth was -36.5% (active) with A498 renal; 17.5% in the experiment with CCRF-CEM leukemia; 7.28% (active) with MOLT-4 leukemia; 6.84% (active) in the experiment with SR leukemia; 18.1% in the experiment on RPMI-8226 leukemia; 1.11% (active) in the experiment with OVCAR-8 ovarian. The growth in the experiment on OVCAR-5 ovarian was 56.3%; with OVCAR-4 ovarian, 18.5%; in the experiment with SK-OV-3 ovarian, -1.17% (active); in the experiment with IGROV1 ovarian it was 17.1%; in the experiment with OVCAR-3 ovarian it was -32% (active); in the experiment with HS 578T breast, -2.6% (active). Moreover, the growth in the experiment with NCI/ADR-RES ovarian is 8.38% (active).

For the compound `CC1=C[C@H]2c3c(c(O)c(O)c4oc5c(C)cccc5c(=O)c34)[C@H](c3cc(O)c(O)c4oc5c(C)cccc5c(=O)c34)[C@H]2C(C)(C)C1`, the growth in the experiment on SK-MEL-2 melanoma is 20.9%; in the experiment on EKVX NSCLC it was 23.5%; in the experiment with SN12C renal, 10.6%; in the experiment with UO-31 renal it was -27.2% (active); with ACHN renal it was 12.2%; with CAKI-1 renal, 12.5%. Moreover, the growth in the experiment on CCRF-CEM leukemia is 10.8%; in the experiment with MOLT-4 leukemia, 3.99% (active); in the experiment with SR leukemia it was 3.62% (active); in the experiment on RPMI-8226 leukemia, 23.4%; in the experiment with OVCAR-8 ovarian, 18.1%; in the experiment with OVCAR-5 ovarian, 30.4%. Moreover, the growth was 11.3% in the experiment on OVCAR-4 ovarian; 19.1% in the experiment with SK-OV-3 ovarian; 1.21% (active) with IGROV1 ovarian; 13.8% in the experiment with OVCAR-3 ovarian; -6.09% (active) with HS 578T breast; 4.23% (active) in the experiment with NCI/ADR-RES ovarian.

On to `CN(C)S(=O)(=O)c1ccc(S(=O)(=O)Nc2cccc(Cl)c2N2CCCCC2)cc1`, for which the growth with SK-MEL-2 melanoma is 73.8%; in the experiment with EKVX NSCLC it was 68.2%; in the experiment with SN12C renal, 83%; in the experiment with UO-31 renal it was 72.7%; in the experiment on ACHN renal, 75.3%; in the experiment on CAKI-1 renal it was 31.6%. Besides, the growth in the experiment with A498 renal was 103%; with CCRF-CEM leukemia, 75%; in the experiment on MOLT-4 leukemia, 68.9%; in the experiment on RPMI-8226 leukemia, 48%; with OVCAR-8 ovarian, 92%; in the experiment on OVCAR-5 ovarian it was 89.4%. In addition, the growth is 68.2% in the experiment with OVCAR-4 ovarian; 98.3% in the experiment with SK-OV-3 ovarian; 82.5% in the experiment on IGROV1 ovarian; 90.6% in the experiment with OVCAR-3 ovarian; 91.8% in the experiment with HS 578T breast; 76.6% in the experiment with NCI/ADR-RES ovarian.

With `COc1ccc(-n2nc(C)c3c(Nc4ccc(NC(=O)Nc5ccc(Cl)c(C(F)(F)F)c5)cc4)ncnc32)cc1`, the growth with SK-MEL-2 melanoma was -30.2% (active); in the experiment with EKVX NSCLC, 6.63% (active); in the experiment on SN12C renal it was 3.5% (active); with UO-31 renal, 4.67% (active); in the experiment with ACHN renal, 1.09% (active); with CAKI-1 renal, -3.15% (active). The growth with A498 renal is -3.28% (active); in the experiment with CCRF-CEM leukemia, 17.2%; with MOLT-4 leukemia it was 8.28% (active); in the experiment with SR leukemia, 20.8%; in the experiment on RPMI-8226 leukemia, 0.105% (active); in the experiment with OVCAR-8 ovarian it was 5.05% (active). Further, the growth with OVCAR-5 ovarian is 4.07% (active); in the experiment with OVCAR-4 ovarian, 20.8%; in the experiment with SK-OV-3 ovarian, 1.72% (active); in the experiment on IGROV1 ovarian, 18.6%; with OVCAR-3 ovarian it was 5.65% (active); in the experiment with HS 578T breast, -12% (active). Further, the growth in the experiment on NCI/ADR-RES ovarian was 1.32% (active).

As to `COc1ccc(CN2c3ccccc3Oc3ccccc32)cc1F`, the growth is 10% in the experiment with SK-MEL-2 melanoma; 60.7% in the experiment on EKVX NSCLC; 53.3% in the experiment on UO-31 renal; 74.2% in the experiment on TK-10 renal; 81% in the experiment with ACHN renal; 59.3% in the experiment on CAKI-1 renal. In addition, the growth is 54.3% in the experiment with A498 renal; 66.7% in the experiment with CCRF-CEM leukemia; 42% in the experiment with MOLT-4 leukemia; 27.1% in the experiment on SR leukemia; 61.5% in the experiment on RPMI-8226 leukemia; 64.5% in the experiment on OVCAR-8 ovarian. For the same compound, the growth in the experiment with OVCAR-5 ovarian was 86.7%; with OVCAR-4 ovarian, 71.7%; with SK-OV-3 ovarian, 46.5%; with IGROV1 ovarian, 52.1%; with OVCAR-3 ovarian, 43.1%; in the experiment with HS 578T breast, 62.3%.

With `CC[C@@H]1O[C@H](O[C@@H](c2cnc[nH]2)[C@H](NC(=O)c2nc([C@H](CC(N)=O)NC[C@@H](N)C(N)=O)nc(N)c2C)C(=O)N[C@H](C)[C@H](O)[C@H](C)C(=O)N[C@@H](C(=O)NCCc2nc(-c3nc(C(=O)NCCCCN=C(N)N)cs3)cs2)[C@@H](C)O)[C@H](O[C@@H]2O[C@H](CO)[C@H](O)[C@H](OC(N)=O)[C@@H]2O)[C@H](C)[C@@H]1C`, the growth in the experiment on SK-MEL-2 melanoma is 101%; with EKVX NSCLC, 91.8%; in the experiment on SN12C renal it was 21.9%; in the experiment on UO-31 renal, 23.2%; with A498 renal, 78.2%; with CCRF-CEM leukemia, 80.5%. The growth is 46.8% with MOLT-4 leukemia; 73% in the experiment on RPMI-8226 leukemia; 47.2% in the experiment on OVCAR-8 ovarian; 59.5% in the experiment with OVCAR-5 ovarian; 85.6% in the experiment on OVCAR-4 ovarian; 41.8% in the experiment on SK-OV-3 ovarian. In addition, the growth with IGROV1 ovarian was 45.5%; in the experiment on OVCAR-3 ovarian, 60.8%; in the experiment with HS 578T breast it was 38.8%; in the experiment on NCI/ADR-RES ovarian it was 20.1%.

Take `O=c1cc(CSc2nnc(-c3ccc(F)cc3)o2)c2ccc3ccccc3c2o1`: the growth was 87% with SK-MEL-2 melanoma; 88.7% with EKVX NSCLC; 77.7% with UO-31 renal; 102% in the experiment with TK-10 renal; 96.7% in the experiment with ACHN renal; 91.1% with CAKI-1 renal. The growth in the experiment with A498 renal was 94.6%; in the experiment on CCRF-CEM leukemia it was 112%; with MOLT-4 leukemia it was 95.9%; with SR leukemia, 94.1%; in the experiment with RPMI-8226 leukemia it was 101%; in the experiment on OVCAR-8 ovarian it was 96.4%. Moreover, the growth with OVCAR-5 ovarian was 93%; with OVCAR-4 ovarian, 108%; in the experiment with SK-OV-3 ovarian it was 82.4%; in the experiment with IGROV1 ovarian, 101%; with OVCAR-3 ovarian it was 101%; with HS 578T breast, 95.5%. The growth with NCI/ADR-RES ovarian was 91.8%.
